# Values joined by “and” are separate entries in the source; they are usually repeats but may differ in a detail not shown here. Equal entries are not always repeated. Unmarked numbers belong to inactive results. Results filed as inconclusive are left out. Entries that show only a call come without a potency. Active and inactive are the calls of the source. Unless noted, calls come from the whole dose curve; as a rule, active = well fitted curve in the direction sought with a large enough effect in the repeat runs; inconclusive = weak or mixed curves; inactive = no such curve, though single readings can be large; an effect the other way counts as inactive or inconclusive.
# Tests used:
# [1] = A CellTox Green Cytotoxicity Assay to monitor cytotoxicity in HepG2 cells - 8 hour (AID 1224890); note: nearly all actives have a fitted effect of over 45% in size
# Summary of the method: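 Using 1536-well format, dye-containing HepG2 suspension was seeded, allowed 5 h at 37 C/5% CO2, dosed by pintool with compounds, positive and negative controls, and imaged for fluorescence across 40 h.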
# [2] = qHTS assay to identify small molecule antagonists of the estrogen receptor alpha (ER-alpha) signaling pathway using the BG1 cell line in the presence of 0.1 nM 17-beta-estradiol - cell viability counter screen (AID 1259241); note: nearly all actives have a fitted effect of over 40% in size
# Summary of the method: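 Live-cell protease activity (CellTiter-Fluor fluorescence, 30 min) was read in the same wells after VM7Luc4E2 cells had been exposed to compounds with 0.1 nM 17beta-estradiol for 22 hr at 37C.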
# [3] = qHTS assay to identify small molecule antagonists of the androgen receptor (AR) signaling pathway using the MDA cell line in the presence of 0.5 nM R1881 - cell viability counter screen (AID 1259242); note: nearly all actives have a fitted effect of over 45% in size
# Summary of the method: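 Viability of MDA-kb2 cells was multiplexed with the luciferase AR readout; after 16 hr with compounds and R1881 at 0.5 nM final, CellTiter-Fluor fluorescence was recorded.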
# [4] = target: Estrogen receptor (Homo sapiens) (UniProt P03372); assay: qHTS assay to identify small molecule antagonists of the estrogen receptor alpha (ER-alpha) signaling pathway using the BG1 cell line in the presence of 0.1 nM 17-beta-estradiol (AID 1259244); note: nearly all actives have a fitted effect of over 50% in size
# Summary of the method: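 Estradiol at 0.1 nM (final) stimulates the endogenous ER-alpha of VM7Luc4E2 cells carrying an ERE-driven luciferase; compounds are co-incubated 22 h at 37C and luciferase output quantified by luminescence.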
# [5] = qHTS assay to identify small molecule HDAC inhibitors (AID 1259364);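 note: wild-type HCT-116 cells with endogenous class I/II HDAC activity; top concentration of the series differs between compounds; nearly all actives have a fitted effect of over 45% in size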
# Summary of the method: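 Read-out: luminescence of HDAC-Glo I/II reagent, 30 min RT, reflecting class I/II deacetylase activity in whole HCT-116 cells pre-exposed 2 h to DMSO-dissolved compounds.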
# [6] = qHTS assay to identify small molecule HDAC inhibitors - cell viability counter screen (AID 1259365); note: series mostly up to about 92 µM; nearly all actives have a fitted effect of over 50% in size
# Summary of the method: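 HCT-116 (wild type), 1,500 cells/well, overnight 37C/5% CO2; compound in DMSO 2hr; CellTiter-Glo 30min RT; luminescence read.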
# [7] = qHTS assay to identify small molecule agonists of the sonic hedgehog signaling (Shh) pathway - cell viability counter screen (AID 1259366); note: nearly all actives have a fitted effect of over 50% in size; note: potency is the fitted concentration of half-maximal effect
# Summary of the method: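 CellTiter-Fluor fluorescence read-out, 1 hr at 37C, added after 23hr compound exposure. Cells: 3T3 Gli1-Luc, an NIH/3T3 clone with stably integrated Gli1-Luc reporter, plated 4hr before compound.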
# [8] = qHTS assay to identify small molecule antagonists of the sonic hedgehog signaling (Shh) pathway - cell viability counter screen (AID 1259367); note: nearly all actives have a fitted effect of over 55% in size; note: potency is the fitted concentration of half-maximal effect
# Summary of the method: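 Using CellTiter-Fluor, viability of Gli1-Luc reporter 3T3 cells is read by fluorescence in the wells used for the Shh luciferase assay. Treatment lasts 23 hr with conditioned medium, then reagent 1 hr at 37C.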
# [9] = qHTS assay to identify small molecule phospholipidosis (PLD) inducers (AID 1259344; active = well fitted curve in the direction sought with a large enough effect; an effect the other way counts as inactive or inconclusive)
# Summary of the method: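 Fluorescent phospholipid staining (LipidTOX Red) measured by automated microscopy in fixed HepG2 cells after 24 h treatment; nuclei counterstained with Hoechst 33342; amiodarone as reference inducer.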
# Estrogen receptor (Homo sapiens), sequence (P03372 whole entry, looked up): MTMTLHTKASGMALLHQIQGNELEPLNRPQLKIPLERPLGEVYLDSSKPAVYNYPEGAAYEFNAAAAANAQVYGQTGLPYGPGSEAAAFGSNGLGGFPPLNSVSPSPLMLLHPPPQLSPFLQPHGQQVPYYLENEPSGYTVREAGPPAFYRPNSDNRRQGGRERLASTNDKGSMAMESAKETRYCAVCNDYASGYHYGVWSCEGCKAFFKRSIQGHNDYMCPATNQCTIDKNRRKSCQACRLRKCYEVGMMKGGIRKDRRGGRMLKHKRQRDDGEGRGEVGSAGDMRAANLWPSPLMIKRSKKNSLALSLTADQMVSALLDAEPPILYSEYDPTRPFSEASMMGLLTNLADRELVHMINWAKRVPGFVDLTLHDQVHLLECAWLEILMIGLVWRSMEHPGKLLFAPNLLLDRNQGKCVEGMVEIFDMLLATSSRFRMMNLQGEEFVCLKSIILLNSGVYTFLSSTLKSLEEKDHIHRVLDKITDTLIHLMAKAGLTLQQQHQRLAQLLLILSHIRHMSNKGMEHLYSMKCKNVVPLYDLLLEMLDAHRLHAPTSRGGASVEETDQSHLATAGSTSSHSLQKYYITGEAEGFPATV
SMILES,Potency [1],outcome [2],Potency [3],outcome [4],Potency [5],outcome [6],Potency [7],Potency [8],Potency [9]
CCOC(=O)C(=O)OCC,inactive,inactive,inactive,inactive,inactive,inactive,inactive,inactive,–
CC/C=C\CC/C=C/C(OCC)OCC,inactive,inactive,inactive,–,inactive,inactive,inactive,inactive,–
CCCCCCCCS(=O)(=O)Cl,inactive,inactive,inactive,–,inactive,inactive,inactive,inactive,–
CO[Si](CCCOCC1CO1)(OC)OC (stereo not given),inactive,inactive,inactive,inactive,inactive,inactive,inactive,inactive,–
NC(=O)c1ccc(N)cc1,inactive,inactive,inactive,inactive,inactive,inactive,inactive,inactive,–
OC(CCN1CCCCC1)(c1ccccc1)C1CC2C=CC1C2 (stereo not given),inactive,inactive,inactive,inactive,inactive,inactive,–,inactive,–
OCCCC1CCCCC1,inactive,inactive,inactive,inactive,inactive,inactive,inactive,inactive,–
CCCCC/C=C\CCC=O,inactive,inactive,inactive,inactive,inactive,inactive,inactive,inactive,–
CC(C)(C)c1ccc(O)c(O)c1,inactive,inactive,inactive,–,inactive,inactive,27.3 µM (active),50.2 µM (active) and 24.3 µM (active),inactive
CCCC(=O)O[C@]1(C(=O)CO)CC[C@H]2[C@@H]3CCC4=CC(=O)CC[C@]4(C)[C@H]3[C@@H](O)C[C@@]21C,inactive,inactive,inactive,–,inactive,inactive,inactive,inactive,inactive
CCCCOCCOCCOCCCC,inactive,inactive,inactive,–,inactive,inactive,inactive,inactive,–
O=[N+]([O-])c1ccc(F)cc1F,inactive,inactive,inactive,inactive,inactive,inactive,inactive,inactive,–
Brc1c(NC2=NCCN2)ccc2nccnc12,inactive,inactive,inactive,–,inactive,inactive,inactive,inactive,inactive

# Reference: PubChem BioAssay (Tox21)
